# TRHR ag – TRH receptor (human) agonism; P34981; TRHR cells, calcium flux fluo-8, FDSS agonist mode; activation, % at 2 µM; 0.18% of 360,000 active; AID 493084; also: 0% is about no effect
#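 Agonist-mode FDSS calcium read (Ex 480/Em 530, 1 s cycles) in 1536-well TRHR cells with fluo-8 dye, after 10-cycle baseline and 23 nL compound addition; TRH at EC20 (10 nM final) added afterwards for the enhancer phase.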
# D1 agonist – activates the human D1 dopamine receptor; P21728; HEK293 T-REx D1 cells, calcium flux, agonist mode; activation, % at 2 µM; 1% of 360,000 active; AID 504660; also: 0% is about no effect
# Target sequence (P21728 whole entry, looked up): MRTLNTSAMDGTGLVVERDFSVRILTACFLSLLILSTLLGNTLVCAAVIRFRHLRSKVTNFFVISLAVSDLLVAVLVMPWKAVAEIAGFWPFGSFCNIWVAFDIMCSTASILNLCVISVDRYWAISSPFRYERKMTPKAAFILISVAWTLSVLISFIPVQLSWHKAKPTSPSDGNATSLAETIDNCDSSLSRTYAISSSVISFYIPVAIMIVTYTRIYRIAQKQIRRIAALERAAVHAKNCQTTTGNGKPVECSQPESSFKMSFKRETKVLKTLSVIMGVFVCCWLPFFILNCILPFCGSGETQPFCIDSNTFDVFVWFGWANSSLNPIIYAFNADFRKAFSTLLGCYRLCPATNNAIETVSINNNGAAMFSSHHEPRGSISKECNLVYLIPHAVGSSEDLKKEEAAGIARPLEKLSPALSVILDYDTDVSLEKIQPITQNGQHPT
#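 Inducible HEK293 T-REx D1 cells, force-coupled to calcium signalling, were plated at 4000 cells/well with tetracycline and held overnight at 30 C. After no-wash calcium dye loading, compound-evoked calcium rise over 180 s flagged agonists.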
# D1 antag – blocks dopamine activation of the human D1 receptor; HEK293 TREx D1 cells, calcium flux, dopamine EC80; hits give low values; activity change, negative = inhibition, % at 10 µM; P21728; 3.2% of 360,000 active; in the data active = activity change below about -30%; also: % is scaled to controls: 0 for no effect and ±100 for the full control effect
#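 Allosteric or orthosteric antagonism assessed as attenuation of the calcium response to EC80 dopamine, added 180 s after compound, in induced HEK293 Trex D1 cells loaded with no-wash calcium dye.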
# TRHR PAM – allosterically enhances the human TRH receptor. P34981. TRHR cells, fluo-8 calcium fluorescence, EC20 TRH enhancement. enhancement, % at 2 µM. 0.66% of 360,000 active. AID 493056; in the data active = enhancement above about 30%; also: 0% is about no effect
#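 Enhancer read-out: after compound pinning and an initial kinetic agonist-mode read, an EC20 of TRH (10 nM final) was injected and fluo-8 calcium signal (Ex 480/Em 530) followed at 1 s/cycle for 100 cycles in TRHR-expressing cells.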
# D1 potentiator – enhances dopamine response at the human D1 receptor. HEK293 TREx D1 cells, calcium flux, dopamine EC20 potentiation. potentiation, % at 10 µM. 0.036% of 360,000 active. AID 504651; in the data active = potentiation above about 30%; also: 0% is about no effect
# Numbers without * were called inactive; nt = not tested or not shown; ! = not confirmed by another sample. In the library only some 4.7% were active in any assay of this set; here they are far more common. Rule as the data show it, unless noted: active = activation above about 30%; inactive = the rest.
SMILES,TRHR ag,D1 agonist,D1 antag,TRHR PAM,D1 potentiator
Cc1cc(C)cc(NC(=S)N2CCC(N(C)CC3CCCO3)CC2)c1 (configuration not stated),0,0,10,12,-1
O=c1c2cc(NC(=S)NC3CCCCC3)ccc2nc2n1CCCCC2,-1,4,-4,0,-6
Cc1[nH]n(-c2ccccc2)c(=O)c1/C=N/c1ccccn1,1,1,5,6,-3
CCN(C(=O)COc1ccc(F)cc1Br)c1c(N)n(Cc2ccccc2)c(=O)[nH]c1=O,0,2,-40*,-4,-4
Cc1ccc(S(=O)(=O)N2CCCc3cc(NC(=O)c4cccc(Cl)c4)ccc32)cc1,0,3,-2,0,-1
CCOc1cc(C(=O)Nc2ccc(S(=O)(=O)Nc3cc(C)on3)cc2)cc(OCC)c1OCC,0,2,32,4,-2
O=c1oc2cc(O)ccc2cc1S(=O)(=O)c1ccccc1,-1,0,20,5,7
Cc1c(C(=O)NCc2cccc(Cl)c2)sc2nc3n(c(=O)c12)CCCC3,14,32*,-16,14,-1
O=C(CCCc1ccccc1)NC1CCSC1=O (configuration not stated),0,0,1,-3,2
CCSC1=NC2(CCN(C(=O)NC3CCCCC3)CC2)N=C1c1ccc(OC)cc1,-1,0,5,-9,5
O=C(COc1ccccc1)NNC(=S)NC(=O)c1ccccc1,0,2,-4,1,-4
Fc1cccc(CCN2CCNC[C@H]2Cc2cccc3ccccc23)c1,3,40*,9,-6,-3
O=C(N/N=C/c1c(O)ccc2ccccc12)c1cccnc1,36*,42*,6,8,5
Cc1ccc(NC(=O)C2CCN(C(=O)OC(C)(C)C)CC2)cc1S(=O)(=O)N1CCCCC1,0,0,-38*,-1,1
Cc1ccc(S(=O)(=O)N(C)CCCC(=O)Nc2ccc(C)cc2C)cc1,0,18,-52*,2,-2
O=C(O)c1ccc(S(=O)(=O)c2ccc3c(c2)C(=O)N(NC(=O)c2ccc(O)cc2)C3=O)cc1,0,0,10,8,-3
COc1ccccc1C(=O)NC1CC2CCC(C1)N2Cc1ccccc1 (configuration not stated),0,0,-50*,9,-12
c1ccc(OCCCCN2CCCCC2)cc1,1,4,1,3,0
COCCCN(C(=S)Nc1cc(Cl)cc(Cl)c1)C(C)c1ccncc1 (configuration not stated),0,1,-53*,-1,-3
COc1ccc(OC)c(-c2csc(NC(=O)Cc3ccccc3F)n2)c1,-1,2,-3,32*,-3
COc1ccccc1NC(=O)c1cc2c(n(-c3ccc(C)cc3)c1=O)CC(C)(C)CC2=O,2,-2,-31*,-7,-1
COc1ccc(NC(=O)CSCC(=O)N2CCN(C(=O)c3ccco3)CC2)cc1,0,3,-63*,0,nt
CC(C)(C)C(=O)N1CCN(c2ccc(NC(=O)c3ccc([N+](=O)[O-])o3)cc2)CC1,-1,48*,-8,5,-8
COC(=O)c1sc(-c2ccc(Cl)cc2)cc1NC(=O)CSCC(=O)O,0,3,2,-2,0
CCOc1ccc(CC(=O)Nc2c(C(=O)Nc3ccc(OC)cc3OC)oc3ccccc23)cc1,0,2,-5,-4,-3
SMILES,TRHR ag,D1 agonist,D1 antag,TRHR PAM,D1 potentiator
CCc1ccccc1NC(=O)c1ccc2[nH]c(C)c(C)c2c1,-1,4,-21,4,-6
O=C(O)CSCC(=O)N(Cc1ccccc1)c1nc(-c2ccccc2)c(-c2ccccc2)s1,-2,9,-39*,4,-15
CCCCCCc1cc2cc(-c3nnc(-c4cccc(Cl)c4)o3)c(=O)oc2cc1O,72*,129*,-2,-2,-2
Cc1ccc(NC(=S)N2CCCC(c3nc4ccc(C)cc4[nH]3)C2)c(C)c1 (configuration not stated),-1,-2,-31*,-3,-4
COc1ccc2c3c(cccc13)C(=O)CC2,122*,52*,0,8,-10
CC1CCC2(CC1)SCC(=O)N2c1ccccc1 (configuration not stated),0,1,13,1,-5
CC1(c2ccc([N+](=O)[O-])cc2)Nc2ccccc2S1 (configuration not stated),0,0,1,31*,3
Cc1ccc(NC(=O)CCN2C(=O)NC3(CCCC3)C2=O)c(C)c1,-1,2,-34*,-6,-14
O=[N+]([O-])c1ccc(CN2CCN(c3ccc([N+](=O)[O-])cc3)CC2)cc1,0,7,-3,-5,-3
O=C(CSc1ccccc1C(=O)NCc1ccccc1)NC1CCCCCCC1,-1,2,-84*,-7,-5
COc1ccccc1NC(=O)Cn1c(=O)n(Cc2ccccc2)c(=O)c2c1c1cc(C)ccc1n2C,0,0,7,4,-2
COc1ccc(C)cc1NS(=O)(=O)c1ccc2c(c1)CCCN2C(C)=O,0,5,-17,-5,-2
O=c1[nH]c2ccccc2nc1/C=C/c1ccccc1,2,4,-7,1,-6
Cc1ccc2ncc3c(-c4ccc(F)cc4)nn(CC(=O)Nc4ccccc4C)c3c2c1,1,7,-13,0,-5
CCOC(=O)c1ccc(NC(=S)NNC(C)(C)C)cc1,0,2,-36*,10,-2
COc1ccc(N2C(=O)CN=C2Nc2nc(C)cc(C)n2)cc1,-2,4,-4,0,0
COc1ccc2sc(N(Cc3cccnc3)C(=O)C3COc4ccccc4O3)nc2c1 (configuration not stated),0,9,nt,0,0
COc1ccc(CNC(=O)c2ccc3c(c2)NC(=O)C(C)S3)cc1 (configuration not stated),0,0,-13,36*,-1
COc1ccc(-n2c(-c3ccco3)nc3c(cnn3-c3ccccc3C)c2=O)cc1,0,2,-30*!,1,-9
